Assay outcomes deposited in PubChem BioAssay by National Center for Advancing Translational Sciences (NCATS).
This excerpt belongs to a sample that is enriched for hits.
Pf Dd2 inh: qHTS Primary assay for Inhibitors of Plasmodium falciparum Dd2 growth in vitro | P. falciparum Dd2 growth, SYBR Green, 72 h | Potency, µM (doses to about 28.9 µM), without a hit: at the top dose activity, negative = inhibition, most hits filed as inhibitors | actives 4.3% (n = 120,000) | AID 1347417, 2020; active = well fitted inhibition curve with a large enough effect;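 also: plate controls were DMSO vehicle for no effect and reference drug for full effect; nearly all actives have a fitted effect of over 65% in size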
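Infected erythrocytes (Dd2, 0.3% parasitemia, 2.5% hematocrit final) are added to compound in RPMI-1640/Albumax II medium, grown 72 h at 37C in low oxygen, then lysed with saponin/Triton-X containing SYBR Green and read by fluorescence.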
Numbers without * were called inactive; i = inactive; [ ] = another dose, or the depositor's remark. Potency is read from the fitted curve at half-maximal effect.

SMILES	Pf Dd2 inh
CCOc1ccccc1NC(=O)CSc1nc2c(oc3ccccc32)c(=O)n1Cc1ccco1	-28%
COCc1nc(C2CCCN(C(=O)c3ccc(C)cc3)C2)no1 (stereo not given)	39%
Cc1ccc(C(=O)N2CCCC(N)CC2)cc1N1CCNC1=O (stereo not given)	-12%
N#Cc1cccc(C(=O)NCC(=O)N2CCCCCCNC(=O)CC2c2ccccc2)c1 (stereo not given)	-23%
COc1ccc(NC(=O)CSc2cn(CC(=O)N3CCOCC3)c3ccccc23)cc1OC	13%
Cc1cccc(Cl)c1NC(=O)N1CCC2(CC1)C(C(=O)O)CC(=O)N2C (stereo not given)	-3%
COc1ccc(NC(=O)c2ccco2)cc1NC(=O)COc1ccc(C)cc1C	2.8µM*
CNC(=O)c1ccc2cncn2c1	-2%[44.1 µM]
N#Cc1ccc(S(=O)(=O)N2CCCOCCNC(=O)[C@@H]3CCCC[C@@H]32)cc1	23%
CC(C)NC(=O)c1nc(C(C)(C)C)c2ccccn12	-19%[44.1 µM]
COc1ccc(CN2CCNc3cnc(Nc4cccnc4)cc3C2)cc1O	1%[44.1 µM]
CN(CC1CCOC1)C(=O)c1ccc(F)c(F)c1 (stereo not given)	i[5.79 µM]
COc1ccc(NC(=O)[C@@H]2COCC(=O)N2Cc2ccc(OC)c(OC)c2)cc1Cl	-13%
O=C(C1CC1)N1CCc2nc(-c3ccc(Cl)cc3)nc(-c3ccccc3)c2C1	i
COCCN[C@@H]1C[C@@H]2c3[nH]c4ccccc4c3C[C@@H](C(=O)OC)N2[C@H](c2cccc(OC)c2)C1	5µM*
CCn1c2c(c(=O)n1-c1ccccc1)CCN(C(=O)c1scnc1C)C2	29%[44.1 µM]
COC[C@@H]1CN(c2ncccn2)C[C@H]1C(=O)N(C)Cc1cn(C)nc1C	-10%
COCCn1cc(CN(C)Cc2ccccc2)ccc1=O	3%
c1cnc2nc(C3CCNCC3)[nH]c2c1	-4%[44.1 µM]
CCCCCOc1ccc(C2c3c(oc4ccccc4c3=O)C(=O)N2c2nc(C)c(C)s2)cc1OCC (stereo not given)	83%
CC(=O)NCC(=O)N1Cc2ccccc2CC2(CCN(CC3CCOCC3)C2)C1 (stereo not given)	4%
O=C(COc1ccccc1)N1CCOC[C@H](Oc2ccccc2)C1	i
Cc1ccc(CN2CC[C@H](c3nnc(Cc4ccccc4)o3)C2)cc1	-6%[44.1 µM]
CCNC(=O)N1CCOc2ccc(CCC(=O)Nc3ccc(C)cc3)cc2C1	-8%
CC(C)NC(=O)C[C@@H]1CCNC[C@@H]1Cc1cc(-c2ccc(C(C)(C)C)cc2)on1	7.1µM*
SMILES	Pf Dd2 inh
COCCn1ncc(N2CCC(C(=O)Nc3ccc(F)cc3F)C2)cc1=O (stereo not given)	i
Cc1ccc(CN2C[C@@H]3C(=O)N(C)C(=O)[C@@H]3C2)cc1C	13%
O=C(NCc1ccccc1)C1CCN(C(=O)N2CC3CC(C2)[C@H]2CCCC(=O)N2C3)CC1 (stereo not given in full)	4%
Cc1cc(OCCN2CCOCC2)c(C)c2c1CC[C@@H]([C@H](C)C(=O)N1CCCCC1)C2	11µM*
Cc1cc(C)c2c(=O)c3c(oc2c1)C(=O)N(Cc1ccco1)C3c1ccccc1F (stereo not given)	37%
CCOc1ccccc1NC(=O)C[C@H]1NC(=O)c2ccccc2NC1=O	-8%
CN(C)CCCn1ccnc1C1CCCN(S(=O)(=O)N2CCCC2)C1 (stereo not given)	-3%
COCc1cn(C[C@H]2C[C@@H](NC(=O)c3cncnc3)[C@H](O)[C@@H]2O)nn1	-1%[44.1 µM]
O=C1CC2(CCN(Cc3ccccc3)CC2)Oc2ccccc2N1	-19%
COc1cc(-c2[nH]ncc2CN(CCO)Cc2cccs2)cc(OC)c1OC	-7%
O=C(c1ccc(F)cc1F)N1CCC2(CC1)OCC(C(=O)N1CCCC1)N2C(=O)c1ccco1 (stereo not given)	-3%
CN(C(=O)c1cc2ccccc2s1)C1CCCN(C2Cc3ccccc3C2)C1 (stereo not given)	i
COc1ccc(C(=O)N2CCCC(c3nc(-c4ccccc4)no3)CCNC(=O)CC2)c(OC)n1 (stereo not given)	11µM*
CC(C)C(=O)N1CCC2(CC1)CC(N1CCCC1)CCO2 (stereo not given)	-1%
CC(C)N1C[C@@H]2C[C@H]1C(=O)N(CC1CC1)c1ccccc1O2	11µM*
O=C(c1ccsc1)N1CCCn2cc(-c3ccccc3)nc21	i
O=C(c1cccc(F)c1F)N1CCOc2ccc(CN3CCN(c4ccccn4)CC3)cc2C1	-2%
N#Cc1ccc(CN2CC(CNC(=O)Nc3ccccc3)C3(C2)CN(c2ccccc2)C3)cc1 (stereo not given)	i
Cn1c(=O)c2c(-c3cccc(Br)c3)n(C(C)(C)CO)cc2n(C)c1=O	-5%
Cc1cnc(-c2ccccc2)n1C1CCCN(C(=O)COc2ccc(F)cc2)C1 (stereo not given)	2.8µM*
Clc1cc(N2CCN(c3ncccn3)CC2)n2nccc2n1	-16%[44.1 µM]
COC(=O)Cc1c(C)c2ccc3c(c2oc1=O)CN(Cc1ccc(Cl)cc1)CO3	7.1µM*
CCCN(CCC)C(=O)CSc1c2c(nc3ccc(Cl)cc13)CCCC2	i
CC1(C)CN(Cc2cn(Cc3ccccc3)nc2-c2cc3ccccc3o2)CCO1	8.9µM*
O=C1c2[nH]nc(-c3ccccc3O)c2C(c2cccc(Cl)c2)N1Cc1cccnc1 (stereo not given)	i
SMILES	Pf Dd2 inh
CS(=O)(=O)N1CCCN(C(=O)CCCc2ccccc2)CCNC(=O)CC1c1ccccc1 (stereo not given)	-20%
CNc1ccc(C(=O)N2CCC(CCn3cccn3)CC2)cn1	-23%
Cc1noc([C@@H]2CN(C(=O)c3cccc4[nH]ccc34)C[C@H]2CO)n1	14%
COC(=O)CN(C)Cc1cn(-c2ccc(C)cc2)nc1-c1cccc(C)c1	-12%
CCn1cc(S(=O)(=O)N2CCCCC2c2nc(C3CC3)n[nH]2)cn1 (stereo not given)	1%
O=C1NCCCCCCN(C(=O)C2CC2)[C@H]2CCCC[C@@H]12	16%
COC1CCN(C(=O)c2ccnc(-c3nnc4ccc(N(C)C)nn34)c2)CC1	-7%[44.1 µM]
O=C(NCCC1CCN(Cc2ccccc2)CC1)C1CNCCO1 (stereo not given)	10%
CC(C)c1nc2c(c(-c3ccc(O)cc3)n1)CN(C(=O)Nc1ccc(Cl)cc1)CC2	11µM*
Cn1nccc1C(=O)N1CC(COc2ccccc2)C2(C1)CN(c1ccccc1)C2 (stereo not given)	i
Cc1ccc(-c2ccccc2CN)cc1Cl	11µM*
CCc1ccccc1NC(=O)Cn1c(-c2ccc(F)cc2)nc(C)c(CCO)c1=O	-11%
COc1cccc(NC(=O)c2sc3nc(C)c(C(=O)Nc4ccc(C)cc4C)c(-c4ccc(Br)cc4)c3c2N)c1	8.9µM*
CCn1c(=O)cc(OCC(=O)N2CCN(c3cccc(C)c3C)CC2)c2ccccc21	46%
